# Bioassay records: PubChem BioAssay, National Center for Advancing Translational Sciences (NCATS)
# An excerpt weighted towards active compounds, which were near 1.9% of everything screened.
# PINK1 modulator: A Quantitative High throughput Screen to Identify Chemical Modulators of PINK1 Expression | PINK1 immunofluorescence, high-content cytometry, 24 h | Potency, µM (series often up to 76.6 µM), most hits filed as activators | 410,000 compounds, 0.2% hits | AID 624263, 2012; active = well fitted activation curve with a large enough effect; inconclusive = small, poorly fitted or top-dose-only effect; cell line not stated here; note: nearly all actives have a fitted effect of over 65% in size
#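 PINK1 protein level read as immunofluorescence by microplate cytometer in a fixed, stained stable cell line after 24 h exposure to five compound concentrations, with CCCP as control.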
# Menin MLL FP FL: qHTS Assay for Inhibitors Targeting the Menin-MLL Interaction in MLL Related Leukemias: Competition With Fluorescein Labeled MLL-derived Peptide; Fluorescence polarization, fluorescein-MLL peptide displacement from menin; FP activity change, % at 61.4 µM; 290,000 tested, under 10 active; active = well fitted curve in the direction sought with a large enough effect in the polarisation, not every such curve was filed as active; inconclusive = small, poorly fitted or top-dose-only effect, or effect the other way, or a change in a side signal; inactive = no such curve, though single readings can be large or run the other way; the % refers to the polarisation
# Epigenetic derep: Quantitative High-Throughput Screen for Regulators of Epigenetic Control; murine LDR cells, GFP reporter derepression, 30 h; Potency, µM (titrated, usually from 53.9 µM), most hits filed as activators; 280,000 compounds, 0.2% hits; active = well fitted activation curve with a large enough effect; inconclusive = small, poorly fitted or top-dose-only effect; note: nearly all actives have a fitted effect of over 60% in size
#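 Murine LDR cells carrying a silenced, genomically integrated CMV-driven GFP reporter were exposed to compound for 30 hours at 37 C. After PBS washes, GFP-positive cells (20–120 um objects) were counted by laser-scanning microplate cytometry.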
# Menin-MLL TR inh: qHTS Assay for Inhibitors Targeting the Menin-MLL Interaction in MLL Related Leukemias: Competition With Texas Red Labeled MLL-derived Mutant Peptide | Potency, µM (series often up to 61.6 µM), hits mostly inhibitors | 270,000 compounds, 0.23% hits | Menin + Texas Red MLL mutant peptide, fluorescence polarization | O00255; active = well fitted inhibition curve with a large enough effect in the polarisation, with a control signal flat, not every such curve was filed as active; inconclusive = small, poorly fitted or top-dose-only effect, or effect the other way, or a change in a side signal; inactive = no such curve, though single readings can be large or run the other way; the % refers to the polarisation
# Target sequence (O00255 whole entry, looked up): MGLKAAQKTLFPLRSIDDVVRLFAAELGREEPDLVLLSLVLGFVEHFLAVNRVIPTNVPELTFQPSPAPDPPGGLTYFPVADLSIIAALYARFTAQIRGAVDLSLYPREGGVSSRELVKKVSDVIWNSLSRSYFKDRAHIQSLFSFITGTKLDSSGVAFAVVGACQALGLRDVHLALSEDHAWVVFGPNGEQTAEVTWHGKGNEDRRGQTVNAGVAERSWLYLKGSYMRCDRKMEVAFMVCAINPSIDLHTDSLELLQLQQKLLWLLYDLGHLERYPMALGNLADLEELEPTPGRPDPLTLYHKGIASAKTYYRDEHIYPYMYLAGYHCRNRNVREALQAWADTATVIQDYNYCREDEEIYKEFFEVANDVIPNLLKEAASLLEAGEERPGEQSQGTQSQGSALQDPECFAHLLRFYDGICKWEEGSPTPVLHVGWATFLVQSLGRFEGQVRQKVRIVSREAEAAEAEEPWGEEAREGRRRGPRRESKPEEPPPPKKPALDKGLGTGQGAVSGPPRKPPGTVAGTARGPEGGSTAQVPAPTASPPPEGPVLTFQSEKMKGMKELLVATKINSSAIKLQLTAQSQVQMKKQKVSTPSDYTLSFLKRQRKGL
# ClpP mod: qHTS Assay for Activators of ClpP. purified B. subtilis ClpP, FRET peptide cleavage, 20 min. Potency, µM (top dose mostly 57.5 µM). AID 651965, 2013. 340,000 compounds, 1.9% hits. ATP-dependent Clp protease proteolytic subunit (Bacillus subtilis (strain 168)), P80244; active = well fitted falling curve with a large enough effect; inconclusive = small, poorly fitted or top-dose-only effect; inactive = no such curve, though single readings can be large or run the other way; note: the source files actives as falling curves though it sought activators and does not explain the sign; nearly all actives have a fitted effect of over 65% in size
#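 ClpP 10 microg/mL final, pH 8 Tris/KCl buffer with BSA, glycerol, Tween-20; compound pinned in; FRET-FV substrate; RT 20 min; Ex320/Em430; ΔFRET vs ADEP 5.8 microM, DMSO, no enzyme.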
# MLL CXXC-DNA inh: qHTS Fluorescence Polarization Assay for Inhibitors of MLL CXXC domain - DNA interaction; Histone-lysine N-methyltransferase 2A (Homo sapiens), Q03164; MLL-CXXC / FITC-HOXA9 DNA fluorescence polarization; Potency, µM (top dose mostly 115 µM), actives largely listed as inhibitors; 290,000 compounds, 0.037% hits; AID 2662, 2010; active = well fitted inhibition curve with a large enough effect in the polarisation, with a control signal flat, not every such curve was filed as active; inconclusive = small, poorly fitted or top-dose-only effect, or effect the other way, or a change in a side signal; inactive = no such curve, though single readings can be large or run the other way; the % refers to the polarisation
#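 Purified MLL-CXXC (added from a 7 uM solution) was preincubated 5 min at ambient with pinned compounds in 50 mM Tris-HCl pH 7.5, 50 mM NaCl, 1 mM DTT, 0.05% BSA. Fluorescein-labeled HOX-A9 DNA (50 nM solution) followed, 30 min, then polarization read.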
# Hits are given with their value; - = inactive; ? = inconclusive; . = not tested or not shown.
SMILES,PINK1 modulator,Menin MLL FP FL,Epigenetic derep,Menin-MLL TR inh,ClpP mod,MLL CXXC-DNA inh
Cc1cc(=O)oc2cc(OCC(=O)N3CCCC(C)C3)ccc12 (stereo unspecified),-,-,-,-,32µM,-
COC(=O)c1c(C(=O)OC)c2ccccn2c1C(=O)c1ccc([N+](=O)[O-])cc1,-,-,.,-,-,-
CC(Oc1ccccc1)C(=O)NNC(=O)c1ccccn1 (stereo unspecified),-,-,-,-,-,-
CSc1nnc(C)c(=O)n1COC(=O)COc1ccccc1C,-,-,-,-,28µM,-
Cn1c(=O)[nH]c(=O)c2[nH]c(CO)nc21,-,.,.,.,-,.
[S-]C(=Nc1ccc(Cl)cc1)N[n+]1ccccc1,-,-,-,-,28.2µM,-
COC(=O)c1sc(-c2ccccc2)cc1NC(=O)Nc1ccc(F)cc1,-,.,-,.,31.6µM,.
O=c1c(-c2ccccc2)coc2c(CN3CCCC3)c(O)ccc12,-,-,-,-,28µM,-
COC(=O)C1CCCCN1Cc1ccc2c(c1)CN(Cc1cnn(-c3ccccc3)c1)CCO2 (stereo unspecified),-,.,.,.,.,.
CN(c1ccccc1)S(=O)(=O)c1cccc(C(=O)NC2CCCC2)c1,-,.,.,.,32µM,.
CCOC(=O)CS(=O)(=O)c1nc(-c2ccc(F)cc2)cc(C(F)(F)F)n1,-,-,?,-,22.4µM,?
CCCC(=O)Nc1nnc(SCC)s1,-,-,-,-,-,-
CN(C)c1ccc(/C=C2\C=Cc3ccccc32)cc1Cl,-,.,.,.,-,.
O=C(NCC1CCC2(CCN(Cc3c[nH]c4ccccc34)CC2)O1)C1CCOCC1 (stereo unspecified),-,.,.,.,.,.
CC(=O)Nc1ccc(/C=C/c2sc3ccccc3[n+]2CCCCI)cc1,-,.,.,.,-,.
CC(C)CNC(=O)COC(=O)c1ccc(F)cc1Cl,-,-,-,-,.,-
CCCNc1nc(Nc2ccc([N+](=O)[O-])cc2)nc(N2CCOCC2)n1,-,.,.,.,-,.
O=C(NCc1ccc(Cl)cc1)c1ccc2c(c1)NC(=O)C(CS(=O)(=O)Cc1ccc(F)cc1Cl)N2 (stereo unspecified),-,.,?,.,-,.
Cc1ccc2nc(-c3cccc(N)c3)oc2c1,-,-,-,-,14µM,-
COc1cc(C2Nc3ccccc3C(=O)N2Cc2ccccc2)ccc1OCc1ccccc1 (stereo unspecified),-,.,.,.,-,.
CCOC(=O)C1C(=O)C=C(/C=C/c2ccc(N(C)C)cc2)CC1c1ccccc1 (stereo unspecified),?,?,22µM,?,-,?
O=C(CN1CCC(n2nnc3ccccc32)CC1)Nc1ccc2c(c1)CCC2,-,-,-,-,-,-
OCCCCNc1cccc2ccccc12,-,-,-,-,16µM,-
Cc1ccccc1-c1nnc(-c2ccccc2)o1,-,-,-,-,?,-
CC(=O)NC1=C(C#N)CCC1,-,.,.,.,-,.
COC(=O)c1cc(=O)nc2sc(-c3ccccc3)nn12,-,-,-,-,28.2µM,-
CC(=O)c1c(-c2ccccc2)[nH]c2ccccc12,-,-,.,-,-,-
COc1cc(N)c(Cl)cc1C(=O)OCC(=O)Nc1cccnc1Cl,-,.,.,.,28.2µM,.
Cc1nn2c(NC(C)C)c3c(nc2c1-c1ccccc1)CCC3,-,-,-,.,-,-
